# Only some compounds are listed: those with a hit (about 1.6% of all), similar ones and a draw of the others.
# KCNQ2 block – rat KCNQ2 potassium channel inhibitors, primary screen, cell-based, CHO-K1, FluxOR thallium flux, B-score; 20 min; hits give low values; B-score at 10 µM; 310,000 compounds, 1.1% hits;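 active = fluorescence ratio B-score at most minus 3 library SDs, with starting brightness B-score within 2 library SDs, cut at about -5.5 in these data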
# KCNQ2 pot – potentiators of rat KCNQ2 potassium channel. Potassium voltage-gated channel subfamily KQT member 2 (Rattus norvegicus), O88943. CHO-K1 KCNQ2, FluxOR thallium flux fluorescence; hits give high values. B-score at 10 µM. 310,000 compounds, 0.54% hits. AID 2239, 2010;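 active = fluorescence ratio B-score at least 3 SD of library B-scores, with initial fluorescence B-score within 3 of them, cut at about 5.3 in these data; same plate scores as AID 2156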;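 also: B-score of peak minus minimum over baseline fluorescence ratio after K+ and Tl+ stimulus; positive B-score means potentiation of KCNQ2 with more thallium influx and brighter signal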
# Kir21 confirm – mouse Kir2.1 channel blockers, retest, confirmation, cell-based, FluxOR thallium flux, duplicate | Kir2.1-expressing cells, FluxOR thallium flux fluorescence; hits give low values | Tl flux remaining, % of negative control (hits give low values), % at 10 µM | shares compounds with KCNQ2 pot | 2,300 compounds, 41% hits;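 active = Primary-screen hit whose thallium flux fell at least 3 control SD below untreated wells in both duplicates, with normal baseline fluorescence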
# HEK293 Tl flux – alters thallium flux in parental HEK293 cells, Kir2.1 counter-screen; shares compounds with KCNQ2 pot; FluxOR thallium flux fluorescence; 0% = unstimulated blank wells; FluxOR signal as % of negative control (100 = no effect), % at 10 µM; 2,300 compounds, 19% hits;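 active = dye signal at least 3 control SD above or below untreated wells in both duplicates, raw fluorescence within 3, either direction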;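 also: percent is based on the flux ratio of peak minus minimum fluorescence over baseline F0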
# CHO-K1 Tl ctr – nonspecific thallium flux increase in parental CHO-K1, confirmation, counter-screen for KCNQ2 potentiator project, cell-based, FluxOR thallium flux, duplicate; shares compounds with KCNQ2 pot; parental CHO-K1 cells, FluxOR thallium flux fluorescence; zero = vehicle mean+3SD, 100% = vehicle-minus-blank window; activity increase over 3SD of controls, % at 10 µM; 1,200 compounds, 43% hits;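 active = signal rise of at least 3 SD above the untreated control mean, in both duplicate wells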;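 also: counter screen of KCNQ2 potentiator hits so any rise reflects channel-independent effects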
# KCNQ1 sel pot – human KCNQ1 channel potentiation off-target, confirmation, selectivity assay for KCNQ2 potentiator project, cell-based, CHO, FluxOR thallium flux. shares compounds with KCNQ2 pot. CHO KCNQ1 stable, FluxOR thallium flux fluorescence; beyond 3SD, as % of vehicle-control signal. activation over 3SD threshold, % at 10 µM. 1,200 compounds, 28% hits. AID 2283, 2010;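 active = fluorescence ratio rise of at least 3 SD of vehicle wells above their mean, in both replicate wells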
# KCNQ2 pot confirm – rat KCNQ2 channel potentiators, confirmation, cell-based, CHO, FluxOR thallium flux, duplicate. shares compounds with KCNQ2 pot. CHO-KCNQ2 cells, FluxOR thallium flux fluorescence. potentiation, less the hit threshold, % at 10 µM. 1,200 compounds, 68% hits. AID 2287, 2010;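 active = fluorescence ratio rising 3 SD or more over the vehicle control mean in both replicates, plus primary screen hit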;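 also: peak minus minimum thallium fluorescence divided by baseline after K/Tl stimulus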
# Kir2-1 sel – mouse Kir2.1 channel activation off-target, confirmation, selectivity assay for KCNQ2 potentiator project, cell-based, HEK293, FluxOR thallium flux. shares compounds with KCNQ2 pot. HEK293 Kir2.1, FluxOR thallium flux fluorescence. activity over 3SD threshold, % at 10 µM. 1,200 compounds, 2% hits;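 active = fluorescence ratio rise of at least 3 SD above the vehicle-control mean, seen in both replicates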
# KCNQ2 W236L pot – potentiators of retigabine-insensitive KCNQ2 W236L, mechanism study for KCNQ2 potentiator project, cell-based, rat KCNQ2 W236L, CHO, automated patch clamp; automated patch clamp current; shares compounds with KCNQ2 pot; AID 2558, 2010; current increase over 3SD of negative controls (%), hits give high values, % at 25 µM; 940 compounds, 10% hits;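 active = current increase at least 3 SD of the untreated controls above them in both duplicate recordings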
# Target sequence (O88943 whole entry W236L, looked up): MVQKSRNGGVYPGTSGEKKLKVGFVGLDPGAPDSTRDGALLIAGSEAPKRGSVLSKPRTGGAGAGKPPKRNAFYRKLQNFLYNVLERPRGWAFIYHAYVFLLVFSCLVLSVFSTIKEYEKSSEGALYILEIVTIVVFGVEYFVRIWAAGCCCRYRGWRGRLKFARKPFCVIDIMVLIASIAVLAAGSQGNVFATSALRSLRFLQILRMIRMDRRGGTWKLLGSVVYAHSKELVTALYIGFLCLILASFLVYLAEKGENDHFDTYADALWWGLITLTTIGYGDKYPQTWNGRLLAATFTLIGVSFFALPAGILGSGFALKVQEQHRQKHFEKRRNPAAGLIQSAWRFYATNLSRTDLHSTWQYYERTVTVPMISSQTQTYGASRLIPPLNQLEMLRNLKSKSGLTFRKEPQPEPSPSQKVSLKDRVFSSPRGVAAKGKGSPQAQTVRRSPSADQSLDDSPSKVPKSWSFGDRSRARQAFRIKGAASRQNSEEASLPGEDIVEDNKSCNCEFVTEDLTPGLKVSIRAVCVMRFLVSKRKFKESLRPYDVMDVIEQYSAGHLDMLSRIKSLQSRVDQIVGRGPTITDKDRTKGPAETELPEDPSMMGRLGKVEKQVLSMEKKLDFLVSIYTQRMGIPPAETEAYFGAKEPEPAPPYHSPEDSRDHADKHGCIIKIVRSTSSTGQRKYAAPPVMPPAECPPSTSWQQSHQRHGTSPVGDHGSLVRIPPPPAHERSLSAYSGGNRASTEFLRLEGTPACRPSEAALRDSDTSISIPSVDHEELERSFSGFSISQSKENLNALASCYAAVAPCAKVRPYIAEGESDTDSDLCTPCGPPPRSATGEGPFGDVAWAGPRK
# Hits are given with their value; - = inactive; . = no result given.
SMILES,KCNQ2 block,KCNQ2 pot,Kir21 confirm,HEK293 Tl flux,CHO-K1 Tl ctr,KCNQ1 sel pot,KCNQ2 pot confirm,Kir2-1 sel,others
CCn1cc(C2=NC(C)CO2)c2ccccc21 (stereo unspecified),-,-,.,.,.,.,.,.,
Cc1ccc(C(=O)NNc2cc(N3CCCC3)nc(N3CCCC3)n2)cc1,-,10.1,-,-,95.5,-,39.1,-,KCNQ2 W236L pot=-
O=C(O)CCCC(=O)Nc1ccccc1Oc1ccccc1,-,.,.,.,.,.,.,.,
COc1ccccc1OC(=O)c1ccc(SC)cc1OC,-,-,.,.,.,.,.,.,
CCc1ccc2c(c1)c(N=NC1=NC(=O)CS1)c(O)n2CC,-,9.69,-,224.5%,-,-,27.9,-,KCNQ2 W236L pot=-
COc1cc(C(=O)Nc2ccc(NC(C)=O)cc2)ccc1OCc1ccccc1,-,.,.,.,.,.,.,.,
Cc1cccc(-c2nc(CS(=O)CC(=O)N3CC(C)CC(C)C3)c(C)o2)c1 (stereo unspecified),-,-,.,.,.,.,.,.,
CCN(c1nc(C)cc(OC)n1)S(=O)(=O)c1ccccc1,-,.,56.0%,73.5%,.,.,.,.,
CCc1ccc(N2CC(C(=O)OCC(=O)NNC(=O)c3ccccc3)CC2=O)cc1 (stereo unspecified),-,.,.,.,.,.,.,.,
COc1ccccc1NC(=O)CC(=O)c1cccc([N+](=O)[O-])c1,-,-,.,.,.,.,.,.,
CCOCCCN(C(=O)c1snc(C(N)=O)c1N)C(C(=O)NC1CCCC1)c1ccc(OC)cc1 (stereo unspecified),-,-,.,.,.,.,.,.,
CC(C)c1ccc(NC(=O)N2CCN(S(=O)(=O)c3ccccc3)CC2)cc1,-,7.3,.,.,-,-,-,-,KCNQ2 W236L pot=-
CCOC(=O)c1ccc(NS(=O)(=O)c2c(C)[nH]c(C)c2C(=O)N2CCCCC2)cc1,-,-,.,.,.,.,.,.,
c1ccc(CN2CCC(=NNc3nc4ccccc4[nH]3)CC2)cc1,-,-,.,.,.,.,.,.,
CCN(CC)CCOC(=O)C(Cc1ccco1)Cc1cccc2ccccc12 (stereo unspecified),-,.,36%,-,.,.,.,.,
CC(=O)NC1=NN(C(C)=O)C(c2sccc2C)S1 (stereo unspecified),-,-,.,.,.,.,.,.,
COc1ccccc1C(=O)NC1CCN(C(=O)Nc2ccc(F)cc2)CC1,-,-,.,.,.,.,.,.,
O=C(Nc1cccc(OC(F)(F)F)c1)c1ccc(Br)o1,-,10.9,-,-,11.5,-,-,-,KCNQ2 W236L pot=22.4%
Cc1cc(-n2c(C)cc(C(=O)CSc3nnnn3-c3ccccc3)c2C)no1,-,-,.,.,.,.,.,.,
Cc1cc(C)c2ccc(/C=N/O)nc2c1O,-,11.6,-,-,146.6,12.0,-,-,KCNQ2 W236L pot=-
O=C(Nc1ccc(OCc2ccccc2)cc1)c1ccccc1,-,.,.,.,.,.,.,.,
CN1CCC(NCCC(c2ccc(F)cc2)c2ccc(Cl)cc2)CC1 (stereo unspecified),-,.,55.5%,-,.,.,.,.,
O=C(OCC(=O)N1CCN(C(=O)c2ccco2)CC1)c1cccc(S(=O)(=O)N2CCc3ccccc32)c1,-,-,.,.,.,.,.,.,
Cc1cc(S(=O)(=O)Nc2cc(C)c(O)c(C)c2)c(C)s1,-,.,71.5%,-,.,.,.,.,
CC1CCc2sc(-c3n[nH]c(=S)o3)cc2C1 (stereo unspecified),-,-,.,.,.,.,.,.,
SMILES,KCNQ2 block,KCNQ2 pot,Kir21 confirm,HEK293 Tl flux,CHO-K1 Tl ctr,KCNQ1 sel pot,KCNQ2 pot confirm,Kir2-1 sel,others
O=C(CN1CCC(Cc2ccccc2)CC1)Nc1ccc2c(c1)OCCO2,-,5.47,.,.,-,-,0.3,-,KCNQ2 W236L pot=-
CCOc1cccc(CNCc2cccnc2)c1OCc1ccccc1,-,-,45.0%,-,.,.,.,.,
Cc1ccc(-c2ccc(C(=O)NCc3ccccc3)o2)c2ccccc12,-,.,.,.,.,.,.,.,
CCCc1cc(=O)[nH]c(SCC(=O)c2cc(C)n(CC(F)(F)F)c2C)n1,-,6.4,-,-,-,74,-,-,
COc1ccc(CC(=O)Nc2ccccc2Oc2ccccc2)cc1,-,10,-,-,-,-,17,-,KCNQ2 W236L pot=-
COc1ccccc1N1CCN(C(=O)CN(C)S(=O)(=O)c2cc(C)ccc2OC)CC1,-,.,.,.,.,.,.,.,
Cc1ccc(C(=O)Nn2c(N)c(S(=O)(=O)c3ccc(C)cc3)c3nc4ccccc4nc32)cc1,-,-,.,.,.,.,.,.,
CNc1nc(C)cc(C)c1S(=O)(=O)c1ccc(C)cc1,-,.,-,-,.,.,.,.,
CN(Cc1ccccc1F)C(=O)c1sccc1-c1ccccc1,-,.,54%,-,.,.,.,.,
Cc1ccc(-n2ncc3c2CCCC3NC(=O)CCc2cnccn2)cc1C (stereo unspecified),-,.,.,.,.,.,.,.,
CC(=O)Nc1ccc(S(=O)(=O)N(Cc2ccccc2)c2ccccn2)cc1,-,.,.,.,.,.,.,.,
Cc1cc(C(=O)CCC(=O)N2CCN(S(=O)(=O)c3ccccc3)CC2)c(C)s1,-,6.23,-,-,-,-,11.3,-,KCNQ2 W236L pot=-
O=C(NC(=S)Nc1ccc(Cl)cc1)c1cncc(Br)c1,-,-,.,.,.,.,.,.,
Cc1c(N2C(=O)/C(=C\c3ccccc3O)SC2=S)c(=O)n(-c2ccccc2)n1C,-,18,-,343%,114,-,40,-,KCNQ2 W236L pot=-
N#Cc1c(NC(=O)C2CC(Cl)=CCC2C(=O)O)sc2c1CCCC2 (stereo unspecified),-,-,.,.,.,.,.,.,
C#Cc1ccc([C@H]2C=C(C(=O)NC3CC3)O[C@@H](OCC)[C@@H]2CCCO)cc1,-,-,.,.,.,.,.,.,
Cc1ccc(CNC(=O)c2cn(C3CCCCC3)c(=O)c3c2c2ccccc2n3C)o1,-,.,.,.,.,.,.,.,
CC(C)(C)OC(=O)N1CCCC1C(=O)NCCc1ccccc1 (stereo unspecified),-,-,.,.,.,.,.,.,
Cc1ccc(CN2CCN(CC3CC4C=CC3C4)CC2)cc1 (stereo unspecified),-,-,.,.,.,.,.,.,
CC(NC(=O)/C(C#N)=C/c1ccc(OCC(=O)O)cc1)c1ccccc1 (stereo unspecified),-,.,.,.,.,.,.,.,
CC1=C(C(=O)OCC2CCCO2)C(c2ccc(Cl)cc2)NC(=O)N1 (stereo unspecified),-,-,.,.,.,.,.,.,

# From PubChem BioAssay
